Results from PubChem BioAssay AID463176 (Southern Research Specialized Biocontainment Screening …, 2010).
The source made the active and inactive calls.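 The calls were made as follows: active = inhibition above 30% at one or more tested concentrations in the dose response; inactive = inhibition below 30% at every tested concentration.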

experiment: PhoP regulon inhibitors in S. Typhimurium, late-stage follow-up, synthesized compounds, set 5 (AID 463176); conditions: S. Typhimurium PhoP-promoter GFP reporter, fluorescence, 4 h; series mostly up to 150 µM

outcome, inactive:
O=C1C2=C(Nc3ccccc3SC2c2cccc(Br)c2)c2ccccc21 (stereo unspecified), Clc1ccc(C2Sc3ccccc3N=C3c4ccccc4CC32)cc1 (stereo unspecified), O=C1C2=C(Nc3ccccc3SC2c2cccnc2)c2ccccc21 (stereo unspecified), COc1cccc(NC(=O)N2CCCN(Cc3ccccc3F)C2)c1, Cc1ccc(C2Sc3ccccc3N=C3c4ccccc4CC32)cc1 (stereo unspecified), O=C1C2=C(Nc3ccccc3SC2c2ccc(Cl)cc2)c2ccccc21 (stereo unspecified)
